Molecules are shown by their SMILES. This is part of a sample that, as a whole, favours compounds with a hit. Of some 83,000 tested, about 20% had one in any assay.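 Treatment: one concentration, 48 hours, 96-well format. Scoring: percent growth, with anything below 10 considered active.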 A number with no mark means an inactive call. Activity calls are given as the source filed them.

One assay deals with LOX IMVI melanoma. As to the kind of experiment: NCI-60 one-dose screen, 48 h (100 = growth as untreated, 0 = no growth, -100 = all killed). The following applies: 10 µM.
Take `O=C1NC2C=CC=CC2/C1=C1/SC(=S)N(C2CC(=O)N(c3ccc(Br)cc3)C2=O)C1=O` (centres undefined): the growth was 33.8%.

For `CC1(C)CC(=O)C2=C(C1)N(Cc1ccc(C(=O)O)cc1)C1=C(C(=O)CC(C)(C)C1)C2c1ccc(Cl)cc1`, the growth is 61.7%. Turning to `O=C(CSc1nc2ccccc2c(=O)n1-c1ccc(Cl)cc1)Nc1ccc(-c2nc3ccccc3[nH]2)cc1`, the growth was -88.2% (active). Still for that read-out and setting: with `Cc1ccc2c(c1)C(=O)/C(=C/c1c[nH]c3ccccc13)S2` the figure was 19.1%; with `COc1cccc(O)c1/C=C1\SCc2cc3c(OC)cccc3[o+]c21`, 103%; with `COc1cc(C2CC(c3ccc(Oc4ccc(Cl)cc4)cc3)=NN2c2nc(-c3ccc(Cl)cc3)c(C#N)c(N3CCOCC3)n2)cc(OC)c1OC` (centres undefined), 80.6%.

As for `Cc1ccc2sc3c(c2c1)Oc1nc[nH]c(=O)c1C3c1cccc(F)c1` (centres undefined), the growth is 107%. Take `CC(C)(C)c1cc(/C=C2\S/C(=N/c3ncn[nH]3)NC2=O)cc(C(C)(C)C)c1O`: the growth is -7.75% (active). Same read-out and setting: with `COc1ccc(C(=O)COc2ccc(NC(=O)Nc3ccc(Cl)c(C(F)(F)F)c3)cc2)cc1` the figure was -60.5% (active); with `O=C(CSc1nc2ccccc2c(=O)n1-c1ccc(Cl)cc1)Nc1ccc(-c2nc3ccc([N+](=O)[O-])cc3[nH]2)cc1`, -30% (active).

Another assay relates to SK-MEL-28 melanoma. Described as above. The following applies: 10 µM.
For `COc1ccc(C2c3sc4ccc(C)cc4c3Oc3nc(N)nc(N)c32)cc1` (centres undefined), the growth is 93.2%.

As to `Cc1cc(N=C2NC(=O)S/C2=C\c2ccc(F)cc2)n[nH]1`, the growth was -7.09% (active). In the case of `Cn1cc(-c2nnc(N)nc2-c2c[nH]c3ccccc23)c2cc(Br)cnc21`, the growth was 49.2%. As for `O=C(CC(=O)Nc1ccc(Oc2ncnc3scc(Nc4n[nH]c(=S)s4)c23)cc1)Nc1ccc(Cl)cc1`, the growth was 101%. Still for that read-out and setting: with `O=C1NC2C=CC=CC2/C1=C1/SC(=S)N(C2CC(=O)N(c3ccc(Br)cc3)C2=O)C1=O` (centres undefined) the figure was 101%; with `CC1(C)CC(=O)C2=C(C1)N(Cc1ccc(C(=O)O)cc1)C1=C(C(=O)CC(C)(C)C1)C2c1ccc(Cl)cc1`, 119%.

On to `Cc1ccc2c(c1)C(=O)/C(=C/c1ccc([N+](=O)[O-])cc1)S2`, for which the growth was 109%. Same read-out and setting: as for `O=C(Nc1ccc(OCc2ccc(Cl)cc2)cc1)Nc1ccc(Cl)c(C(F)(F)F)c1`, the figure is 35.6%; as for `Cn1cc(-c2nc(N)nnc2-c2c[nH]c3ccccc23)c2cc(Br)cnc21`, 39.8%. As to `O=C(CSc1nc2ccccc2c(=O)n1-c1ccc(Cl)cc1)Nc1ccc(-c2nc3ccccc3[nH]2)cc1`, the growth was -62% (active). Same read-out and setting: with `Cc1ccc2c(c1)C(=O)/C(=C/c1c[nH]c3ccccc13)S2` the figure was 65.2%; with `COc1cccc(O)c1/C=C1\SCc2cc3c(OC)cccc3[o+]c21`, 105%. Still for that read-out and setting: with `COc1cc(C2CC(c3ccc(Oc4ccc(Cl)cc4)cc3)=NN2c2nc(-c3ccc(Cl)cc3)c(C#N)c(N3CCOCC3)n2)cc(OC)c1OC` (centres undefined) the figure was 97.8%; with `O=C(Nc1ccc(OCC(=O)c2ccc(Cl)cc2)cc1)Nc1ccc(Cl)c(C(F)(F)F)c1`, 32.7%. As to `Cc1ccc2sc3c(c2c1)Oc1nc[nH]c(=O)c1C3c1cccc(F)c1` (centres undefined), the growth was 110%. Take `Cc1cc(N=C2NC(=O)/C(=C/c3cc(C(C)(C)C)c(O)c(C(C)(C)C)c3)S2)n[nH]1`: the growth was 22.9%. Same read-out and setting: as for `COc1ccc(C2c3sc4ccc(C)cc4c3Oc3nc[nH]c(=O)c32)cc1` (centres undefined), the figure is 80.9%; as for `COc1cccc(C(=O)CSc2nc(-c3ccc(OCc4ccccc4)c(OC)c3)c(C#N)c(=O)[nH]2)c1`, 96.5%. For `Cc1ccc(COc2ccc(NC(=O)Nc3ccc(Cl)c(C(F)(F)F)c3)cc2)cc1`, the growth was 93.6%.

Turning to `CC(C)(C)c1cc(/C=C2\S/C(=N/c3ncn[nH]3)NC2=O)cc(C(C)(C)C)c1O`, the growth is 21.6%. On the same count and under the same terms, with `Cn1cc(/C=C(/SS/C(=C/c2cn(C)c3cccc(C(=O)O)c23)C(=O)O)C(=O)O)c2c(C(=O)O)cccc21` the figure was 98.3%; with `COc1ccc(C(=O)COc2ccc(NC(=O)Nc3ccccc3)cc2)cc1`, 102%. Same read-out and setting: as for `CCn1c(SCC(=O)Nc2ccc(-c3nc4ccccc4[nH]3)cc2)nc2ccccc2c1=O`, the figure is -76.7% (active); as for `O=C(Nc1ccc(OCc2ccc(F)cc2)cc1)Nc1ccc(Cl)c(C(F)(F)F)c1`, 31.4%. Regarding `O=C(CC(=O)Nc1ccc(Oc2ncnc3scc(Nc4n[nH]c(=S)s4)c23)cc1)Nc1ccc(Br)cc1`, the growth was 110%. On to `COc1ccc(C(=O)COc2ccc(NC(=O)Nc3ccc(Cl)c(C(F)(F)F)c3)cc2)cc1`, for which the growth was 40.1%.

As to `O=C(Nc1ccc(Oc2ncnc3scc(Nc4n[nH]c(=S)s4)c23)cc1)C1(C(=O)Nc2cccc(C(F)(F)F)c2)CC1`, the growth is 108%. Still for that read-out and setting: with `O=C1NC(=S)S/C1=C\c1cn(-c2ccccc2)nc1-c1ccc([N+](=O)[O-])cc1` the figure was 18.3%; with `O=C(CSc1nc2ccccc2c(=O)n1-c1ccc(Cl)cc1)Nc1ccc(-c2nc3ccc([N+](=O)[O-])cc3[nH]2)cc1`, 21.1%.

(Values after PubChem BioAssay (NCI).)
